Test results reported in PubChem BioAssay (NCATS).
Records with an inconclusive call do not appear. Where a call stands in place of a potency, no number is given. Unmarked numbers belong to inactive results. Active and inactive are the calls of the source. The call rests on the fitted dose curve; in most records, active means well fitted inhibition curve with a large enough effect; inconclusive means small, poorly fitted or top-dose-only effect; inactive means flat fitted curve, though single readings scatter.

Legend:
[1] = qHTS profiling for inhibitors of Plasmodium falciparum proliferation (AID 504749); further: nearly all actives have a fitted effect of over 60% in size; settings: P. falciparum in erythrocytes, SYBR Green DNA, 72 h
Method in brief: (§1)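 Infected RBCs, 0.3% parasitemia/2.5% Hct final; cpd 72 h, 37 C, 5% CO2; lysis buffer with saponin/triton/SYBR Green I, o/n RT dark; FI 485/535; norm. to artemisinin (0.29 uM) and DMSO.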

3D7 = assay: as above; settings: P. falciparum in erythrocytes, SYBR Green DNA, 72 h; series mostly up to 28.7 µM
Method in brief: as §1

7G8 = assay: as above; settings: P. falciparum in erythrocytes, SYBR Green DNA, 72 h; series mostly up to 28.7 µM
Method in brief: as §1

AA1029 = assay: as above; settings: P. falciparum in erythrocytes, SYBR Green DNA, 72 h; series mostly up to 28.7 µM
Method in brief: as §1

ATS189 = assay: as above; settings: P. falciparum in erythrocytes, SYBR Green DNA, 72 h; series mostly up to 28.7 µM
Method in brief: as §1

ATS95 = assay: as above; settings: P. falciparum in erythrocytes, SYBR Green DNA, 72 h; series mostly up to 28.7 µM
Method in brief: as §1

C2A = assay: as above; settings: P. falciparum in erythrocytes, SYBR Green DNA, 72 h; series mostly up to 28.7 µM
Method in brief: as §1

CP185 = assay: as above; settings: P. falciparum in erythrocytes, SYBR Green DNA, 72 h; series mostly up to 28.7 µM
Method in brief: as §1

CP191 = assay: as above; settings: P. falciparum in erythrocytes, SYBR Green DNA, 72 h; series mostly up to 28.7 µM
Method in brief: as §1

CP192 = assay: as above; settings: P. falciparum in erythrocytes, SYBR Green DNA, 72 h; series mostly up to 28.7 µM
Method in brief: as §1

AS120 = assay: as above; settings: P. falciparum in erythrocytes, SYBR Green DNA, 72 h; series mostly up to 28.7 µM
Method in brief: as §1

CP194 = assay: as above; settings: P. falciparum in erythrocytes, SYBR Green DNA, 72 h; series mostly up to 28.7 µM
Method in brief: as §1

[2] = at 28.7 µM (top of the series), parasite line A
[3] = at 28.7 µM (top of the series), parasite line B
Potency means the concentration at half of the fitted maximal effect.

For `Oc1ccc(Cl)cc1Sc1cc(Cl)ccc1O`, the activity, negative = inhibition [1, 2] was 0.98%, the activity, negative = inhibition [1, 3] was -24.8% and the Potency (3D7) was “inactive”. The Potency (7G8) was 12.6 µM (active), the Potency (AA1029) was “inactive” and the Potency (ATS189) was “inactive”. The Potency (ATS95) was “inactive”, the Potency (C2A) was “inactive” and the Potency (CP185) was “inactive”. For the same compound, the Potency (CP191) was “inactive” and the Potency (CP192) was “inactive”.
For `COc1ccc(CN2CCN(C(c3ccc(F)cc3)c3ccc(F)cc3)CC2)c(OC)c1OC`, the Potency ([1]; parasite line A) was 8.91 µM (active), the Potency ([1]; parasite line B) was 8.91 µM (active) and the Potency (3D7) was 7.94 µM (active). For the same compound, the Potency (7G8) was 2.82 µM (active), the Potency (AA1029) was 10 µM (active) and the Potency (AS120) was 7.08 µM (active). For the same compound, the Potency (ATS189) was 10 µM (active), the Potency (ATS95) was 12.6 µM (active) and the Potency (C2A) was 12.6 µM (active). For the same compound, the Potency (CP185) was 10 µM (active), the Potency (CP191) was 7.94 µM (active) and the Potency (CP194) was 15.1 µM (active).
With `C[N+]1(CCCCC[N+]2(C)CCCC2)CCCC1` the activity, negative = inhibition [1, 2] was 2.83%, the activity, negative = inhibition [1, 3] was 3.44% and the Potency (3D7) was “inactive”. For the same compound, the Potency (7G8) was “inactive”, the Potency (AA1029) was “inactive” and the Potency (AS120) was “inactive”. For the same compound, the Potency (ATS189) was “inactive”, the Potency (ATS95) was “inactive” and the Potency (C2A) was “inactive”. For the same compound, the Potency (CP185) was “inactive”, the Potency (CP191) was “inactive” and the Potency (CP192) was “inactive”. The Potency (CP194) was “inactive”.
In the case of `CC1(C)CCC(NC(=O)[C@@H](N)CCC(=O)O)CC1`, the activity, negative = inhibition [1, 2] is reported as 2.48%, the activity, negative = inhibition [1, 3] is reported as 10.3% and the Potency (3D7) is reported as “inactive”. For the same compound, the Potency (7G8) was “inactive”, the Potency (AA1029) was “inactive” and the Potency (AS120) was “inactive”. The Potency (ATS189) was “inactive”, the Potency (ATS95) was “inactive” and the Potency (C2A) was “inactive”. For the same compound, the Potency (CP185) was “inactive”, the Potency (CP191) was “inactive” and the Potency (CP192) was “inactive”. The Potency (CP194) was “inactive”.
In the case of `C[C@]12CCC(=O)C=C1CC[C@H]1[C@@H]3CC[C@](O)(C(=O)CO)[C@@]3(C)C[C@H](O)[C@@]12F`, the activity, negative = inhibition [1, 2] is reported as 4.53%, the activity, negative = inhibition [1, 3] is reported as 9.81% and the Potency (3D7) is reported as “inactive”. The Potency (7G8) was “inactive”, the Potency (AA1029) was “inactive” and the Potency (AS120) was “inactive”. For the same compound, the Potency (ATS189) was “inactive”, the Potency (ATS95) was “inactive” and the Potency (C2A) was “inactive”. For the same compound, the Potency (CP185) was “inactive”, the Potency (CP191) was “inactive” and the Potency (CP192) was “inactive”. For the same compound, the Potency (CP194) was “inactive”.
In the case of `CC1=C(C(=O)OC(C)C)C(c2cccc([N+](=O)[O-])c2)C(C(=O)OC2CN(C(c3ccccc3)c3ccccc3)C2)=C(N)N1` (centres undefined), the Potency ([1]; parasite line A) is reported as 3.55 µM (active), the Potency ([1]; parasite line B) is reported as 7.08 µM (active) and the Potency (3D7) is reported as 7.08 µM (active). The Potency (7G8) was 3.16 µM (active), the Potency (AA1029) was 7.08 µM (active) and the Potency (AS120) was 4.47 µM (active). The Potency (ATS189) was 7.08 µM (active), the Potency (ATS95) was 11.2 µM (active) and the Potency (CP185) was 10 µM (active). For the same compound, the Potency (CP191) was 7.08 µM (active), the Potency (CP192) was 7.57 µM (active) and the Potency (CP194) was 6.75 µM (active).
For `O=C1CCC(c2ccc(-n3ccnc3)cc2)=NN1`, the activity, negative = inhibition [1, 2] was 16%, the activity, negative = inhibition [1, 3] was 14.3% and the Potency (3D7) was “inactive”. The Potency (7G8) was “inactive”, the Potency (AA1029) was “inactive” and the Potency (AS120) was “inactive”. For the same compound, the Potency (ATS189) was “inactive”, the Potency (ATS95) was “inactive” and the Potency (C2A) was “inactive”. For the same compound, the Potency (CP185) was “inactive”, the Potency (CP191) was “inactive” and the Potency (CP192) was “inactive”. For the same compound, the Potency (CP194) was “inactive”.
For `N[C@H](CO)C(=O)O`, the activity, negative = inhibition [1, 2] was -0.225%, the activity, negative = inhibition [1, 3] was -23.4% and the Potency (3D7) was “inactive”. For the same compound, the Potency (7G8) was “inactive”, the Potency (AA1029) was “inactive” and the Potency (AS120) was “inactive”. For the same compound, the Potency (ATS189) was “inactive”, the Potency (ATS95) was “inactive” and the Potency (C2A) was “inactive”. The Potency (CP185) was “inactive”, the Potency (CP191) was “inactive” and the Potency (CP192) was “inactive”. For the same compound, the Potency (CP194) was “inactive”.
In the case of `C[C@@H]1C[C@H]2[C@@H]3CCC4=CC(=O)C=C[C@]4(C)[C@@]3(F)[C@@H](O)C[C@]2(C)[C@H]1C(=O)CO`, the activity, negative = inhibition [1, 2] is reported as -3.59%, the activity, negative = inhibition [1, 3] is reported as -8.33% and the Potency (3D7) is reported as “inactive”. The Potency (7G8) was 11.2 µM (active), the Potency (AA1029) was “inactive” and the Potency (AS120) was “inactive”. The Potency (ATS189) was 0.316 µM (active), the Potency (ATS95) was “inactive” and the Potency (C2A) was “inactive”. For the same compound, the Potency (CP185) was “inactive”, the Potency (CP191) was “inactive” and the Potency (CP194) was “inactive”.
For `COc1c2occc2c(OC)c2c(=O)cc(C)oc12`, the activity, negative = inhibition ([1]; at 12.8 µM (top of the series), parasite line A) was 5.55%, the activity, negative = inhibition ([1]; at 12.8 µM (top of the series), parasite line B) was 4.52% and the Potency (3D7) was “inactive”. The Potency (7G8) was “inactive”, the Potency (AA1029) was “inactive” and the Potency (AS120) was “inactive”. For the same compound, the Potency (ATS189) was “inactive”, the Potency (ATS95) was “inactive” and the Potency (C2A) was “inactive”. For the same compound, the Potency (CP185) was “inactive”, the Potency (CP191) was “inactive” and the Potency (CP192) was “inactive”. For the same compound, the Potency (CP194) was “inactive”.
For `NCCC(O)(P(=O)(O)O)P(=O)(O)O`, the activity, negative = inhibition [1, 2] was 4.48%, the activity, negative = inhibition [1, 3] was -11.5% and the Potency (3D7) was “inactive”. For the same compound, the Potency (7G8) was “inactive”, the Potency (AA1029) was “inactive” and the Potency (AS120) was “inactive”. For the same compound, the Potency (ATS189) was “inactive”, the Potency (ATS95) was “inactive” and the Potency (C2A) was “inactive”. The Potency (CP185) was “inactive”, the Potency (CP191) was “inactive” and the Potency (CP192) was “inactive”. For the same compound, the Potency (CP194) was “inactive”.
With `Cc1c(C(N)=O)cc([N+](=O)[O-])cc1[N+](=O)[O-]` the activity, negative = inhibition [1, 2] was -7.97%, the activity, negative = inhibition [1, 3] was -2.31% and the Potency (3D7) was “inactive”. The Potency (7G8) was “inactive”, the Potency (AA1029) was “inactive” and the Potency (AS120) was “inactive”. The Potency (ATS189) was “inactive”, the Potency (ATS95) was “inactive” and the Potency (C2A) was “inactive”. For the same compound, the Potency (CP185) was “inactive”, the Potency (CP191) was “inactive” and the Potency (CP194) was “inactive”.
In the case of `CC(=O)Oc1ccc(C(c2ccc(OC(C)=O)cc2)c2ccccn2)cc1`, the activity, negative = inhibition [1, 2] is reported as 0.325%, the activity, negative = inhibition [1, 3] is reported as 3.02% and the Potency (3D7) is reported as “inactive”. For the same compound, the Potency (7G8) was “inactive”, the Potency (AA1029) was “inactive” and the Potency (AS120) was “inactive”. The Potency (ATS189) was “inactive”, the Potency (ATS95) was “inactive” and the Potency (C2A) was “inactive”. For the same compound, the Potency (CP185) was “inactive”, the Potency (CP191) was “inactive” and the Potency (CP192) was “inactive”. For the same compound, the Potency (CP194) was “inactive”.
With `CCC(C(=O)OCCN(CC)CC)c1ccccc1` (centres undefined) the activity, negative = inhibition [1, 2] was -4.21%, the activity, negative = inhibition [1, 3] was 8.52% and the Potency (3D7) was “inactive”. The Potency (7G8) was “inactive”, the Potency (AA1029) was “inactive” and the Potency (AS120) was “inactive”. The Potency (ATS189) was “inactive”, the Potency (ATS95) was “inactive” and the Potency (C2A) was “inactive”. The Potency (CP185) was “inactive”, the Potency (CP191) was “inactive” and the Potency (CP192) was “inactive”. For the same compound, the Potency (CP194) was “inactive”.
With `COc1cc(OC)cc(OC)c1` the activity, negative = inhibition [1, 2] was 14.7%, the activity, negative = inhibition [1, 3] was 2.05% and the Potency (3D7) was “inactive”. The Potency (7G8) was “inactive”, the Potency (AA1029) was “inactive” and the Potency (AS120) was “inactive”. The Potency (ATS189) was “inactive”, the Potency (ATS95) was “inactive” and the Potency (C2A) was “inactive”. For the same compound, the Potency (CP185) was “inactive”, the Potency (CP191) was “inactive” and the Potency (CP192) was “inactive”. For the same compound, the Potency (CP194) was “inactive”.
